The whole screen tested about 69,000 compounds, of which about 8,600 (12%) showed an effect of 50% or more. This is one part of a sample in which strong results are shown more often than they occur.

The test relates to Plasmodium berghei. In words: Screen against P. berghei liver stage (PbLuc), transformed with Luciferase, at 10uM. The format is functional, HepG2. The following applies: tested at 10 uM.
In the case of `CC(CNC(=O)CCc1ccccn1)c1ccsc1` (configuration not stated), the INHIBITION is reported as 22.2%.
Regarding `CN1CCN(C2CCCC2)C(CCO)C1` (configuration not stated), the INHIBITION came to 7.24%.
Under `COCCOc1ncccc1C(=O)Nc1ccc(-n2cncn2)c(F)c1` stands 13.1%; under `COc1nsc2nc(C3CCCN3C(C)=O)ccc12` (configuration not stated), 26.12%.
Regarding `COc1ccccc1N1CCN(c2nc(N)nc3[nH]cnc23)CC1`, the INHIBITION is listed as 20.6%.
As for `Cc1nc(CN2C[C@@H](CN3CCOCC3)[C@@H](CO)C2)c2ccccn12`, the INHIBITION stood at 63.7%.
Then `Cc1nc(CN(C)C2CCCN(c3cccnn3)C2)no1` (configuration not stated), with -31.9%; and `Cc1nc(C)c2c(n1)CCN(Cc1nccn1C)CC2`, with 45.7%.
In the case of `CCC[C@H]1CN(CCS(C)(=O)=O)C[C@@H]1NC(=O)c1ccn(C)n1`, the INHIBITION was determined as 61.2%.
On to `COc1ccc(C(=O)Nc2cccc(SC)c2)c(OC)n1`, for which the INHIBITION came to -138%.
Under `COc1ccc2c(ccn2CCC(=O)NCCCC(=O)O)c1` stands 24.7%.
Take `Cc1ccn(CCNC(=O)C2CCN(S(=O)(=O)c3ccc(F)cc3)C2)n1` (configuration not stated): the INHIBITION came to 3.91%.
On to `CC(C)(C)c1ncc2c(n1)CN(c1cc(NCCO)nc(N)n1)C2`, for which the INHIBITION came to 3.84%.
For the compound `CCCc1nnc(NC(C)c2ccc(F)cc2)o1` (configuration not stated), the INHIBITION is listed as 8.48%.
Then `CN(Cc1nc(CC2CC2)no1)CC1Cc2ccccc2O1` (configuration not stated), with 12.6%; and `CC(OCC1CC1)C(=O)N1CCCN(Cc2nccn2C)CC1` (configuration not stated), with 9.32%.
Turning to `CS(=O)(=O)N1CC2(CCN(CC3CC3)C2)Cc2ccccc21` (configuration not stated), the INHIBITION is 21.7%.
Turning to `COc1ccccc1Cc1cncc(N2CC(C(=O)O)C2)n1`, the INHIBITION is reported as 10%.
With `O=C(CNc1cc(-c2ccccc2)nc2ccnn12)NC1CC1`, the INHIBITION was -35%.
On to `Cc1cc(N2CCC(NC(C)Cc3ccsc3)CC2)nc(N)n1` (configuration not stated), for which the INHIBITION turned out to be 64.9%.
Regarding `CS(=O)(=O)N1C[C@@H]2CCN(C(=O)c3cscn3)[C@@H]2C1`, the INHIBITION is listed as 31.5%.
Under `Cc1nc(N2CCOCC2)nc2c1COCC21CCN(CC2CC2)C1` (configuration not stated) stands 36.9%.
As for `COc1cccc(-c2nnn(C3CCN(CC(F)(F)F)C3=O)n2)c1` (configuration not stated), the INHIBITION amounted to -73.4%.
With `O=C(Nc1nncs1)NC1CCN(Cc2ccccc2)C1` (configuration not stated), the INHIBITION is on record as 12.433%.
Under `CCCn1c(C)c(CC(=O)NCCNC(C)=O)c2c1CC(C)(C)CC2=O` stands -4.52%; under `O=C1CCCC2=Nc3nonc3NC(c3ccc(F)cc3F)C12` (configuration not stated), -37.6%; under `O=C(NCc1ccc(CN2CCCC2)cc1)NC1(CO)CCCC1`, 62.8%.
`Cc1ccc(N2CCCC(N(C)c3nn4cc(C)nc4s3)C2)nn1` (configuration not stated): the INHIBITION is given as -21.9%.
Consider `CN(c1ccncn1)C1CC2(CCN(C(=O)c3cccn3C)C2)C1` (configuration not stated), for which the INHIBITION was 15.9%.
Then `CCCOCC1CCN(C(=O)Cn2ncc(N3CCCC3)cc2=O)C1` (configuration not stated), with -13.6%; and `CN(C)C(=O)CN1C[C@H]2CCN(C(=O)c3ccccc3)CC[C@H]2S1(=O)=O`, with 44.2%; and `Cc1c(NC(=O)c2cccc(Br)c2)c(C(=O)N(C)C)nn1C`, with 45.8%.
In the case of `Cc1ccccc1SC1CCN(C(=O)CCCS(N)(=O)=O)CC1`, the INHIBITION worked out at 53.7%.
`Cc1cc(C2CCCN(Cc3cccnc3)C2)n[nH]1` (configuration not stated): the INHIBITION was determined as 59.1%.
On to `N#Cc1ccc(C(=O)N2C[C@H](OCc3cccnc3)[C@H]3COC[C@H]32)cc1`, for which the INHIBITION is on record as -5.31%.
Regarding `COc1c(CNCc2nnc3n2CCCCC3)c(C(C)C)nn1C`, the INHIBITION is reported as 27.9%.
Then `Cc1csc(C2NC3(CCCC3)C(=O)N2CC2CC2)n1` (configuration not stated), with 43.5%; and `Cc1cc(C(=O)N2CCN(C(=O)CCC3CCCCC3)CC2)n(C)n1`, with 56.5%; and `NS(=O)(=O)CCNC(=O)c1cc2ccccc2nc1N1CCCC1`, with 2.91%.
In the case of `CC(C)Oc1cccc(CN(C)C(=O)Nc2cccn(C)c2=O)c1`, the INHIBITION is recorded as -15%.
On to `Cc1ccsc1CNC(=O)c1ccc2c(c1)CCC(=O)N2`, for which the INHIBITION was -20.8%.
As to `CCC(CN1CCCCC1)NC(=O)C1(c2cccc(F)c2)CC1` (configuration not stated), the INHIBITION is 28.7%.
For `Cc1ccc(Cl)c(CN2CCN(C)C(C(=O)O)C2)c1F` (configuration not stated), the INHIBITION was found to be -4.52%.
On to `CCCc1nc(C)cc(N2CCC3(CCC(=O)N(CC(N)=O)C3)CC2)n1`, for which the INHIBITION is given as -42.1%.
Turning to `COCC(=O)NCc1cc(=O)n2c(n1)CN(Cc1ccccc1)CCC2`, the INHIBITION is recorded as 25.8%.
Take `Cc1nc(CNCc2c(C(C)C)nn(C)c2N2CCOCC2)cs1`: the INHIBITION is recorded as 49.6%.
Then `CCOC1CCN(C(=O)NCCc2ccn(-c3ccccc3)n2)CC1`, with -10.1%.
Regarding `CCn1ccnc1CN(C)c1cc(C2CC2)ncn1`, the INHIBITION is on record as 52.6%.
As to `Cc1nccc(C2CN(C(=O)c3cncnc3)C2)n1`, the INHIBITION is -14.2%.
As for `COC(=O)CCC(=O)N1CCC2(CN(Cc3ccccc3)C2)C1`, the INHIBITION is 5.56%.
Take `O=C(O)c1cccnc1CN1CCCCC1CCc1cccc(O)c1` (configuration not stated): the INHIBITION amounted to 41.2%.
On to `CN(Cc1ccncc1)C1COC2(CCN(c3ncc(F)cn3)CC2)C1` (configuration not stated), for which the INHIBITION was determined as 37.8%.
Turning to `C[C@@H]1CN(C2CCN(Cc3cnc(-c4cccs4)nc3)CC2)C[C@H](C)O1`, the INHIBITION was 63.7%.
Consider `CCOCC1CN(CCN2CCCCC2)Cc2cnn(C)c21` (configuration not stated), for which the INHIBITION is listed as 36.9%.
With `Cc1cc2nc(SCC(=O)NC(C)C)n(Cc3ccco3)c(O)c-2n1`, the INHIBITION amounted to 12.6%.
Under `O=C(C1CCC1)N1CCCC(c2cccc(-n3ccnc3)n2)C1` (configuration not stated) stands 29.3%; under `Cc1ncsc1C(=O)NCCCN1CCCCCC1=O`, -21.2%; under `CN(C)C(=O)C1CCc2nnc(CNC(=O)c3ccc(Cl)cc3Cl)n21` (configuration not stated), 27.5%.
Take `CCn1nnc(NCc2ccccc2OCc2ccc(Cl)cc2)n1`: the INHIBITION is given as -3.5%.
Consider `Cc1occc(=O)c1OCC(=O)N1CCN(c2cccc(Cl)c2)CC1`, for which the INHIBITION is -5.77%.
As for `CCOc1ccc(CNC(=O)N(C)Cc2ncnn2C)cc1C`, the INHIBITION was 49%.
As to `CN(CC1(O)CCCC1)C(=O)c1cccc(Nc2cnccn2)c1`, the INHIBITION came out at 22%.
For the compound `Cc1nc(CN(C)C2CCN(CC3CCCCC3)C2)no1` (configuration not stated), the INHIBITION came to 63.4%.
`O=C(C1CC1)N1CCC(Oc2ccccc2Cl)CC1`: the INHIBITION is on record as 88.1%.
As for `O=c1oc(-c2cccs2)nn1CC(O)c1ccccc1` (configuration not stated), the INHIBITION was 0.547%.
Then `Cc1cccc(=O)n1CCC(=O)N1CC[C@](C)(O)[C@H](C)C1`, with 51.3%.
Consider `CC1CN(C)CCN1C(=O)Nc1nc(-c2ccco2)cs1` (configuration not stated), for which the INHIBITION is recorded as 14%.

(Values after ChEMBL document CHEMBL4513216, “Probing the Open Global Health Chemical Diversity Library for Multistage-Active Starting Points for Next-Generation Antimalarials” (ACS Infect Dis, 2020).)
